PLK1 PBD block: qHTS for Inhibitors of PLK1-PDB (polo-like kinase 1 - polo-box domain): Primary Screen; Serine/threonine-protein kinase PLK1 (Homo sapiens), P53350; Plk1 PBD binding of FITC phosphopeptide, fluorescence polarization; Potency, µM, inactives show max response, negative = inhibition, most hits filed as inhibitors; 360,000 compounds, 2.8% hits; also: potency is read from the fitted curve at half-maximal effect; series mostly up to about 57 µM; nearly all actives have a fitted effect of over 65% in size
PI4K2A block: qHTS for small molecular inhibitors of PI4K2A; 420,000 compounds, 0.13% hits; purified PI4K2A, ADP-Glo luminescence, 1 h; hits give low values; activity change, negative = inhibition, % at 76.9 µM; in the data active = activity change below about -50%; inconclusive = mostly about -30% to -49%;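 also: -100% = wells without enzyme as full effect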
Target sequence (Q9BTU6 whole entry, looked up): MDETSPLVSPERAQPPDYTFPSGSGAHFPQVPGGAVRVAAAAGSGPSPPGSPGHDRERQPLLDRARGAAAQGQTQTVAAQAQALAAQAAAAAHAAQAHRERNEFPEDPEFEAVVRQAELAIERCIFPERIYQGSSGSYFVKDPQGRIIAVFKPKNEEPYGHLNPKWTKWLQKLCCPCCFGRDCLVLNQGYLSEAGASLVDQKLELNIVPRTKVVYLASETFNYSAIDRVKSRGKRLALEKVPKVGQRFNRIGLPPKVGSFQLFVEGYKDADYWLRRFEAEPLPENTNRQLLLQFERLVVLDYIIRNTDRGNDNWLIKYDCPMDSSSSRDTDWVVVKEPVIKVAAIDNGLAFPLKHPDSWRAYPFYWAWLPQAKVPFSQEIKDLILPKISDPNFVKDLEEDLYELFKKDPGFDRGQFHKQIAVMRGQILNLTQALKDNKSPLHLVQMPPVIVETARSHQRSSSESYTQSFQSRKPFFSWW
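In this quantitative HTS, ADP production by PI4K2A was quantified luminescently after 1 h at ambient temperature; 100 microM adenosine served as plate-quality control.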
KAT2A inh: qHTS Assay for Inhibitors of GCN5L2. Histone acetyltransferase KAT2A (Homo sapiens), Q92830. GCN5L2 HAT assay, ThioGlo1 CoA-SH fluorescence. Potency, µM (series often up to 58.9 µM), for the others: top-dose activity change, negative = inhibition, usual class: inhibitors. 390,000 compounds, 0.21% hits; also: potency is read from the fitted curve at half-maximal effect
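Enzyme at 20nM final was mixed with library compounds for 15 min at room temperature. Peptide H3(1-25) at 75uM, acetyl-CoA at 70uM and ThioGlo1 at 50uM were then added. Plates were read immediately and after 20 min (Ex340nm/Em540nm).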
VDR inh: Inhibitors of the vitamin D receptor (VDR): qHTS; Vitamin D3 receptor (Homo sapiens), P11473; VDR-SRC2-3 peptide fluorescence polarization, 2 h; Potency, µM, for the others: max response, negative = inhibition, actives largely listed as inhibitors; 400,000 compounds, 0.93% hits; AID 504847, 2011; also: potency is read from the fitted curve at half-maximal effect
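Measured by FP: displacement of SRC2-3 coactivator peptide from VDR by library compounds, following a two-hour ambient incubation.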
GLS inhibitor: qHTS for Inhibitors of Glutaminase (GLS) | AID 624170, 2012 | Potency, µM (series often up to 45.5 µM), for the others: at the highest dose activity change, negative = inhibition, most hits filed as inhibitors | GLS enzymatic activity, qHTS titration | 410,000 compounds, 0.21% hits | Glutaminase kidney isoform, mitochondrial (Homo sapiens), O94925; also: potency is read from the fitted curve at half-maximal effect
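hKGA in 45 mM KH2PO4 pH 8.2, 0.02% Tween-20 with pin-transferred compounds; 1 mM L-glutamine (stock) plus glutamate oxidase/HRP/Amplex Red coupling added. Fluorescence read initially and after 30 min at RT.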
Numbers without * were called inactive; i = inactive; ? = inconclusive; . = no result given; [ ] = another dose, or the depositor's remark. An excerpt weighted towards active compounds, which were near 3.1% of everything screened. Unless noted, calls follow the shape of the dose curve; as a rule, active = well fitted curve in the direction sought with a large enough effect; inconclusive = small, poorly fitted or top-dose-only effect, or another doubt; inactive = no such curve, though single readings can be large; an effect the other way counts as inactive or inconclusive. Unless noted, % is scaled to controls: 0 for no effect and ±100 for the full control effect.

SMILES	PLK1 PBD block	PI4K2A block	KAT2A inh	VDR inh	GLS inhibitor
CCOc1ccc(N2C(=O)NC(=O)/C(=C\c3ccc(N4CCCCC4)o3)C2=O)cc1	80%	-2	-4%	1%	-1%
O=C1NC(=O)N(Cc2ccccc2Cl)C(=O)/C1=C/c1cccs1	1.2µM*	-19	-13%	?	12%
CCCCCCCCCCCCCC(=O)OC1C(C)[C@@]2(O)C(C=C(CO)C[C@]3(O)C(=O)C(C)=C[C@H]23)[C@@H]2C(C)(C)[C@]12OC(C)=O (some centres undefined)	.	.	-17%	-5%	.
CCCCC/C=C\C/C=C\CCCCCCCCCC(=O)NCCO	.	.	.	-13%	.
CN(N=O)c1cc(O)ccc1O	.	-26	?	45µM*	.
N#CC(C#N)=C(C#N)c1ccc(Nc2ccccc2)cc1	-17%	-8	-11%	50µM*	2%
O=C1NC(=O)C(Sc2ccccc2[N+](=O)[O-])C(=O)N1	3µM*	?	-17%	40µM*	-7%
Cc1c(C=C2C(=O)N(C)C(=S)N(C)C2=O)c2ccccc2n1CC(=O)NCC1CCCO1 (centres undefined)	2.7µM*	-7	-9%	?	1%
CC1O[C@@H](OC2CC[C@@]3(C=O)C4CC[C@]5(C)C(C6=CC(=O)OC6)CC[C@@]5(O)C4CC[C@]3(O)C2)C(O)C(O)C1O (some centres undefined)	.	.	4%	-7%	.
COC(=O)OCC12CCC(O1)C1(C)C(=O)OCC21 (centres undefined)	24µM*	-3	0%	?	?
CCOc1cc(C=C2C(=O)NC(=O)NC2=O)ccc1OCC(=O)N1CCOCC1	?	-10	1%	?	-15%
COc1cc(/C=C2\C(=O)NC(=O)N(c3ccccc3)C2=O)cc(OC)c1O	?	-20	-21%	3%	46%
O=C(NCc1ccco1)c1ccc(Cn2c(=O)c3ccccc3n(Cc3cccc(F)c3)c2=O)cc1	15µM*	4	-3%	?	-3%
COc1ccc(N2C(=O)NC(=O)/C(=C/c3cccc(OC(=O)c4cccs4)c3)C2=O)cc1Cl	19µM*	-4	?	?	9%
CCOP(=O)(/C(C#N)=C(\C)O)c1ccccc1 (centres undefined)	21µM*	2	-6%	-14%	21%
Cc1cc(C=C2C(=O)N(C)C(=O)N(C)C2=O)c(C)n1-c1ccccc1	-4%	0	-4%	-3%	-3%
N#CC(C#N)=NNc1ccc(S(N)(=O)=O)cc1	24µM*	-17	-6%	?	56%
CCCCC/C=C\C/C=C\C/C=C\C/C=C\CCCC(N)=O	.	.	-10%	-1%	.
CC/C=C\C/C=C\C/C=C\C/C=C\C/C=C\CCCC(=O)NCCCC(=O)O	.	.	.	-10%	.
Oc1c(Cl)cc(Cl)cc1CN1CCN(Cc2ccccc2)CC1	-6%	1	-13%	-3%	10%
C/C=C1/CN2CC[C@]34C(=C(C=O)[C@@H]1C[C@H]23)Nc1c(O)cccc14	.	.	.	1%	.
CC(=O)c1ccc2c(c1)C1C(Cl)C(Sc3ccccc3[N+](=O)[O-])CC1C(c1ccccc1)N2 (centres undefined)	15µM*	?	-28%	?	-8%
CN(C)c1ccc(/C=C2\C(=O)NC(=O)N(Cc3ccc(F)cc3)C2=O)cc1	1.2µM*	-1	-4%	-14%	0%
Cc1ccc(/C=C2/C(=O)NC(=O)N(Cc3ccc(F)cc3)C2=O)o1	.	.	-13%	.	.
CCOc1cc(/C=C2/NC(=O)N(CC(=O)Nc3cccc(C)c3)C2=O)ccc1O	-1%	-15	-2%	5%	48%
O=C1NC(=O)N(c2ccc3c(c2)OCO3)C(=O)/C1=C/c1ccc(N2CCCC2)o1	71%	-1	-1%	8%	3%
CCOC(=O)[C@]12Cc3cc(OC)ccc3[C@H]1N(C)C(=O)c1cc(OC)ccc12	9.5µM*	12	.	.	?
C=C1C(=O)O[C@@H]2C[C@@H](C)[C@@H]3C=CC(=O)[C@@]3(C)[C@@H](OC(=O)CC(=O)O[C@H]3[C@@H]4C(=C)C(=O)O[C@@H]4C[C@@H](C)[C@@H]4C=CC(=O)[C@]43C)[C@H]12	?	-70*	-7%	18µM*	-17%
O=C1OC(c2ccc(O)c(S(=O)(=O)O)c2)(c2ccc(O)c(S(=O)(=O)O)c2)c2c(Br)c(Br)c(Br)c(Br)c21	.	-4	28µM*	35µM*	49%

Screening data (PubChem BioAssay)
